Laboratory results published in the supplement of paper PMC6522484.
± gives the standard deviation of the averaged measurements.

Legend:
[1] = system: DLD1; assay: cell viability (CellTiter-Glo) relative to plate median (fraction of plate median); higher = more viable cells; details: 5 µM; treatment time 24 h; reporter: 7TFP
How it was run: (§1)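 Each entry is a luminescence signal normalised to the plate median, averaged over independent replicates. The replicate count was two, and the cells were colorectal cancer lines with stable lentiviral TCF/Wnt firefly luciferase reporters exposed to library compounds at a final 5 µM for 24 h. Firefly luciferase and CellTiterGlo were measured on parallel plates.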

[2] = system: HCT116; assay: as above; details: 5 µM; treatment time 24 h; reporter: TCF4/Wnt
How it was run: as §1

[3] = system: SW480; assay: as above; details: 5 µM; treatment time 24 h; reporter: 7TFP
How it was run: as §1

[4] = system: DLD1; assay: TCF/Wnt firefly luciferase reporter signal relative to plate median (fraction of plate median); higher = higher Wnt reporter signal; details: 5 µM; treatment time 24 h; reporter: 7TFP
How it was run: as §1

[5] = system: SW480; assay: as above; details: 5 µM; treatment time 24 h; reporter: 7TFP
How it was run: as §1

SMILES | cell viability [1] | cell viability [2] | cell viability [3] | TCF/Wnt firefly luciferase reporter signal [4] | TCF/Wnt firefly luciferase reporter signal [5]
Cl[C@H]1[C@H](Cl)[C@@H](Cl)[C@@H](Cl)[C@H](Cl)[C@H]1Cl | 1.05 ± 0.014 | 1.035 ± 0.0071 | 1.04 ± 0.042 | 1.05 ± 0.05 | 1.15 ± 0.05
COC1CC(OC2CCC3(C)C(CCC4C3CCC3(C)C(C5=CC(=O)OC5)CCC43O)C2)OC(C)C1OC1OC(COC2OC(CO)C(O)C(O)C2O)C(O)C(O)C1O (stereo not given) | 0.873 ± 0.11 | 0.969 ± 0.0099 | 0.964 ± 0.044 | 1.14 ± 0.042 | 1.03 ± 0.098
